The record followed here is the supplement of paper PMC10981050.

Broadly, the cell viability is a read-out of living cells in per cent, often relative to untreated cells.

Where “and” joins values, the source holds several entries; their conditions need not be identical. Identical values can stand only once. Counter-ions that a name gives are not always drawn.

Holding throughout (test): cell viability relative to vehicle control; higher = less cytotoxic
What all share (conditions): 10 µM

In assay [1] the test system is K562. Put shortly: (§1)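 Screening covered the Selleck bioactive, kinase and epigenetic probe libraries, less identity-inconsistent compounds, on CRISPR-edited mutant clones and isogenic wild-type clones of four leukaemia lines. Cells, at 2000 per well in 50 µL medium, received a single 10 µM acoustically dispensed dose. After 48 h the supernatant was removed and CellTiter-Glo luminescence was read. Viability was analysed in Genedata Screener as percent of the on-plate vehicle control.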

Assay [2] relates to MARIMO. Put shortly: as §1
The subject of assay [3] is MOLM14. The method, boiled down:
as §1

Assay [4] has as its system OCI-AML2. The method, boiled down:
as §1

For `CC(=O)OCC(CCn1cnc2cnc(N)nc21)COC(C)=O` [Famciclovir (Famvir)], the cell viability in assay [1] (SRSF2 genotype: SRSF2 P95H/wt) is 103% and 95.1%; in assay [1] (SRSF2 genotype: SRSF2 wt/wt) it was 90.8%; in assay [2] (SRSF2 genotype: SRSF2 P95H/wt) it was 99.7%; in assay [2] (SRSF2 genotype: SRSF2 wt/wt), 104%; in assay [3] (SRSF2 genotype: SRSF2 P95H/wt) it was 99.3%; in assay [3] (SRSF2 genotype: SRSF2 wt/wt) it was 97.5%. In addition, the cell viability was 94.7% in assay [4] (SRSF2 genotype: P95H/wt) and 98% in assay [4] (SRSF2 genotype: wt/wt).
Take `Cc1ccc(OCC(O)C(C)NC(C)C)c2c1CCC2` (configuration not stated): the cell viability in assay [1] (SRSF2 genotype: SRSF2 P95H/wt) was 93.5% and 95.7%; in assay [1] (SRSF2 genotype: SRSF2 wt/wt), 92.1%; in assay [2] (SRSF2 genotype: SRSF2 P95H/wt) it was 104%; in assay [2] (SRSF2 genotype: SRSF2 wt/wt) it was 100%; in assay [3] (SRSF2 genotype: SRSF2 P95H/wt) it was 93.1%; in assay [3] (SRSF2 genotype: SRSF2 wt/wt), 100%. Besides, the cell viability came to 92.2% in assay [4] (SRSF2 genotype: P95H/wt) and 99% in assay [4] (SRSF2 genotype: wt/wt).
As for `CCCc1cc(C)[nH]c(=O)c1CNC(=O)c1cc(-c2ccc(N3CCN(C)CC3)nc2)nc2c1cnn2C(C)C`, the cell viability was 15.9% and 4.45% in assay [1] (SRSF2 genotype: SRSF2 P95H/wt); 20.9% in assay [1] (SRSF2 genotype: SRSF2 wt/wt); 85.6% in assay [2] (SRSF2 genotype: SRSF2 P95H/wt); 47.7% in assay [2] (SRSF2 genotype: SRSF2 wt/wt); 55.9% in assay [3] (SRSF2 genotype: SRSF2 P95H/wt); 78.5% in assay [3] (SRSF2 genotype: SRSF2 wt/wt). Also, the cell viability came to 0.4% in assay [4] (SRSF2 genotype: P95H/wt) and 0.41% in assay [4] (SRSF2 genotype: wt/wt).
On to `Cc1noc(-c2ccc(CSCCC(=O)O)cc2)c1NC(=O)OC(C)c1ccccc1Cl` (configuration not stated), for which the cell viability in assay [1] (SRSF2 genotype: SRSF2 P95H/wt) was 106% and 105%; in assay [1] (SRSF2 genotype: SRSF2 wt/wt) it was 104%; in assay [2] (SRSF2 genotype: SRSF2 P95H/wt), 101%; in assay [2] (SRSF2 genotype: SRSF2 wt/wt), 113%; in assay [3] (SRSF2 genotype: SRSF2 P95H/wt), 104%; in assay [3] (SRSF2 genotype: SRSF2 wt/wt) it was 102%. Moreover, the values for the cell viability in assay [4] (SRSF2 genotype: P95H/wt) and in assay [4] (SRSF2 genotype: wt/wt) were 104% and 111%, respectively.
Turning to `Cc1[nH]c(=O)c(C#N)cc1-c1ccncc1` [Milrinone (Primacor)], the cell viability in assay [1] (SRSF2 genotype: SRSF2 P95H/wt) is 102% and 97.3%; in assay [1] (SRSF2 genotype: SRSF2 wt/wt) it was 94.1%; in assay [2] (SRSF2 genotype: SRSF2 P95H/wt), 96.1%; in assay [2] (SRSF2 genotype: SRSF2 wt/wt) it was 93.1%; in assay [3] (SRSF2 genotype: SRSF2 P95H/wt) it was 98.8%; in assay [3] (SRSF2 genotype: SRSF2 wt/wt), 99.1%. For the same compound, the cell viability in assay [4] (SRSF2 genotype: P95H/wt) came out at 101%; in assay [4] (SRSF2 genotype: wt/wt), 96%.
On to `O=C(NCCN1CCOCC1)c1ccc(Cl)cc1`, for which the cell viability in assay [1] (SRSF2 genotype: SRSF2 P95H/wt) was 97.6% and 103%; in assay [1] (SRSF2 genotype: SRSF2 wt/wt) it was 106%; in assay [2] (SRSF2 genotype: SRSF2 P95H/wt), 101%; in assay [2] (SRSF2 genotype: SRSF2 wt/wt) it was 98.8%; in assay [3] (SRSF2 genotype: SRSF2 P95H/wt), 97.6%; in assay [3] (SRSF2 genotype: SRSF2 wt/wt), 105%. For the same compound, the cell viability in assay [4] (SRSF2 genotype: P95H/wt) turned out to be 105%; in assay [4] (SRSF2 genotype: wt/wt), 93.8%.
Take `CNC[C@H](O)c1cccc(O)c1` [Phenylephrine hydrochloride]: the cell viability was 103% and 114% in assay [1] (SRSF2 genotype: SRSF2 P95H/wt); 109% in assay [1] (SRSF2 genotype: SRSF2 wt/wt); 104% in assay [2] (SRSF2 genotype: SRSF2 P95H/wt); 104% in assay [2] (SRSF2 genotype: SRSF2 wt/wt); 101% in assay [3] (SRSF2 genotype: SRSF2 P95H/wt); 109% in assay [3] (SRSF2 genotype: SRSF2 wt/wt). Moreover, the results for the cell viability in assay [4] (SRSF2 genotype: P95H/wt) and in assay [4] (SRSF2 genotype: wt/wt) were 106% and 103%, respectively.
In the case of `O=C(Oc1coc(CSc2ncccn2)cc1=O)c1ccc([N+](=O)[O-])cc1`, the cell viability in assay [1] (SRSF2 genotype: SRSF2 P95H/wt) was 88.1% and 95.5%; in assay [1] (SRSF2 genotype: SRSF2 wt/wt), 100%; in assay [2] (SRSF2 genotype: SRSF2 P95H/wt), 98.3%; in assay [2] (SRSF2 genotype: SRSF2 wt/wt), 98.7%; in assay [3] (SRSF2 genotype: SRSF2 P95H/wt), 96.5%; in assay [3] (SRSF2 genotype: SRSF2 wt/wt) it was 97.4%. The cell viability worked out at 97.9% in assay [4] (SRSF2 genotype: P95H/wt) and 81.8% in assay [4] (SRSF2 genotype: wt/wt).
Take `Nc1ccn([C@H]2CC[C@@H](CO)O2)c(=O)n1` [Zalcitabine]: the cell viability in assay [1] (SRSF2 genotype: SRSF2 P95H/wt) is 111% and 103%; in assay [1] (SRSF2 genotype: SRSF2 wt/wt) it was 111%; in assay [2] (SRSF2 genotype: SRSF2 P95H/wt) it was 107%; in assay [2] (SRSF2 genotype: SRSF2 wt/wt), 112%; in assay [3] (SRSF2 genotype: SRSF2 P95H/wt) it was 105%; in assay [3] (SRSF2 genotype: SRSF2 wt/wt) it was 107%. The cell viability in assay [4] (SRSF2 genotype: P95H/wt) was determined as 58.7%; in assay [4] (SRSF2 genotype: wt/wt) it was 83%.
